{"source": "PubChem BioAssay AID1508600", "about": "(Functional Genomics Laboratory (NCATS/FGL), 2020)", "note": "Hit rate of the full screen: of about 53,000 sequences, about 3,700 (7%) were called active. Shown is part of a subset that was picked to be rich in actives. Values without a mark were called inactive.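 How the source made its calls: active means gene knockdowns whose robust z-score for IL-1 alpha signal is at least 2 or at most -2, so actives lie on both sides; inactive means the rest.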", "data": [{"assay": "Components of the Cytosolic LPS Sensing Pathway: Gene Identification via Genome-wide siRNA Screen;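 further: robust z of the log signal after scaling to non-targeting control siRNA wells of the plate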", "settings": "RAW264.7 macrophages, IL-1a HTRF, actives lie on both sides, screened at 100 nM (by protocol), cells primed 5 h with Pam3CSK4 first", "in_short": "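IL-1a HTRF of supernatants after 24 hour LipidA transfection of Pam3CSK4-primed (5 hours) RAW264.7 cells, 48h post-siRNA transfection (100 nM). Scores: percent of plate negative-control median, then log-based robust z-score.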", "values": [{"sequence": "CCCAGAGCCAGGUUCAAACTT against AY702103", "z-score": 0.78}, {"sequence": "GGAGUUGGUUCUGUGUUAUTT against Tcf7l2", "z-score": -0.271}, {"sequence": "GGCCGAUGCCAAAUUGGUATT against Olfm1", "z-score": 0.0323}, {"sequence": "GGUUCUUUGGAAUGCUUUUTT against Myl12a", "z-score": "2.76 (active)"}, {"sequence": "GGCUGACAAGAGAUUUAAATT against 4930430F08Rik", "z-score": -0.703}, {"sequence": "GCAUACAAUCAUGUAAGAGTT against Adprh", "z-score": 0.0994}, {"sequence": "GGAAAAGCAUUUUCAACGUTT against Lhfpl2", "z-score": -1.41}, {"sequence": "CCUUCUACCUACUUAUUGGTT against Tomm70a", "z-score": 0.178}, {"sequence": "GGGUUCCUCAGAGACUGAGTT against Esrra", "z-score": 1.57}, {"sequence": "GGUAGUUGUGCCAGAAAAATT against Garre1", "z-score": 0.0675}, {"sequence": "GGAACUUGGGCAUUCCAGATT against Adck2", "z-score": -0.676}, {"sequence": "GCUGGAUAGCUAAAAUGAUTT against Gimap5", "z-score": -0.0294}, {"sequence": "CCUGAUUGUCUUCAAUGGGTT against Cant1", "z-score": -0.84}, {"sequence": "CGCUACGUCCAGUAUCACCTT against Tmem192", "z-score": -0.471}, {"sequence": "GGCAGAGAAAUGGGCAAUGTT against Hcar1", "z-score": "2.12 (active)"}, {"sequence": "GGCUGAUGCAGACAGUUUCTT against Brap", "z-score": -0.655}, {"sequence": "CCGACACGUUCUCAAUGUCTT against Gss", "z-score": -0.496}, {"sequence": "GCCUUACAACAAGCAACACTT against Esrp1", "z-score": -0.385}, {"sequence": "AACUUUCUCAUUCUUACUGTT against Olfr961", "z-score": -1.22}, {"sequence": "GGAAAAGGCCAUGAAUAUATT against Mmel1", "z-score": 0.176}, {"sequence": "GGUGAUGAAAAAGGACAGCTT against Oit1", "z-score": 0.0982}, {"sequence": "GGUGUUUAAGGAUGAACAATT against L3mbtl3", "z-score": 0.104}, {"sequence": "GGAAAUCAGAGCUGAGUUATT against Ankrd6", "z-score": 0.0763}, {"sequence": "GGAACGUAAACUAAGCCCGTT against Foxb1", "z-score": 0.458}, {"sequence": "GGCUUGCAUAUCUAUUGGATT against Map2k6", "z-score": "2.61 (active)"}, {"sequence": "GGAUCCAACAAAUGUUAUUTT against Ccdc92", "z-score": "2.06 (active)"}, {"sequence": "GGUGCAGAAUGCAAUGGAUTT against Ing3", "z-score": "2.51 (active)"}, {"sequence": "GGGACAGGUUGAGGUCUAUTT against Vmn1r233", "z-score": "2.01 (active)"}, {"sequence": "GGGUACAGACGAUGUUUGATT against Unc45b", "z-score": 0.347}, {"sequence": "GCAUCAGUAGAAACCCACATT against Tmigd3", "z-score": 0.872}, {"sequence": "GGAGCUGAGGGAACCUUGUTT against Slc35c1", "z-score": "-2.67 (active)"}, {"sequence": "GGUCAACGUAAAUUGUUCATT against Plppr5", "z-score": "2.94 (active)"}, {"sequence": "GGGUAACAUGAAGAUCAAUTT against Rnf19a", "z-score": 0.488}, {"sequence": "GGAUAGUUUUGUGUUUGAUTT against Gab2", "z-score": 0.932}, {"sequence": "CCCUUAUUGAUUCUUCAAGTT against Ngp", "z-score": 0.342}, {"sequence": "GGACAUGGAUCAAAGUUCATT against Zfp40", "z-score": -0.645}, {"sequence": "GCGAUUGAGAGGCUACACUTT against Pigb", "z-score": 0.402}, {"sequence": "GGACACUAUAAGAAAGGAATT against Fnta", "z-score": 0.708}, {"sequence": "GCCCUGAUGCAAGCUUGUGTT against Gprin3", "z-score": 0.193}, {"sequence": "GCCAAAUGAGUCAGAUACUTT against Ak3", "z-score": -0.402}, {"sequence": "GGCCAAAGUGGUGUGUUUCTT against Mta1", "z-score": "2.46 (active)"}, {"sequence": "GGAAGACACAUUUUUCCAUTT against Serpinb9e", "z-score": 0.733}, {"sequence": "GGAGACAACUGUCAAGCUGTT against Igdcc4", "z-score": -0.0921}, {"sequence": "GGCUUUGUGGAUUUUGAAGTT against Cabp4", "z-score": -1.2}, {"sequence": "GGAAAAAUACUCCAUAUUCTT against Enam", "z-score": 0.0353}, {"sequence": "GGUGAACCUGGAAGAACUATT against Manea", "z-score": 1.64}, {"sequence": "GGACAAGGUCUUUAAUGUUTT against Fbxo3", "z-score": -0.263}, {"sequence": "GCGGCUUUGUAUACAAGUUTT against Vwc2l", "z-score": 1.11}, {"sequence": "GCUACAGGUCAAUGUCGUGTT against Tcte2", "z-score": -1.61}, {"sequence": "GGGAUAGUGUAAGUUAGUUTT against Dppa4", "z-score": -0.0875}, {"sequence": "GGACCUUUAAAGCUAAGCUTT against Ccn5", "z-score": -1.4}, {"sequence": "CCCUAUUUGUCAACGAUUATT against Lrrc24", "z-score": -0.662}, {"sequence": "GGGCUCCUGAGCCUCUUAATT against Sprr1a", "z-score": "2.29 (active)"}, {"sequence": "GGACUACAUCAACCUGGAUTT against Mlf2", "z-score": 0.25}, {"sequence": "GGGCUGACCAGUUUGAGUATT against Polr2h", "z-score": "-2.7 (active)"}, {"sequence": "GGAUUCCUGUACAUAUAUUTT against Ube4b", "z-score": -0.501}, {"sequence": "GGCUCAUGGAAAACUCUAUTT against Hspa9", "z-score": "2.24 (active)"}, {"sequence": "GGAUUUUUCCAUAAAAACCTT against B3galnt1", "z-score": 1.04}, {"sequence": "GCGUAUUUGGUGUUAAAAATT against Iars", "z-score": 0.417}, {"sequence": "UGGUUGUAUUAUUCUGUUGTT against Defb38", "z-score": 0.188}, {"sequence": "GCCAUUUGAAACUCUCCUGTT against Gstp3", "z-score": -1.71}, {"sequence": "GCAUCAUUAUCUUACCAACTT against Olfr826", "z-score": -0.994}, {"sequence": "GGUCUUUGAGUUAAACCAUTT against Cdc7", "z-score": -0.0476}, {"sequence": "GGGUAUAUUUGGAACUACGTT against Ppa1", "z-score": -1.2}, {"sequence": "CAGCAUGAUGAUGGAGACCTT against Sox1", "z-score": 0.708}, {"sequence": "GGAUUUACCUUACAAAAGUTT against Aff2", "z-score": 0.578}, {"sequence": "GGACUCUGGACCUUAUGCUTT against Tmem202", "z-score": -0.921}, {"sequence": "GCCUUCUUAACUUCAUCACTT against Taar5", "z-score": 1.16}]}]}
